Hits are enriched below; roughly 27% of the tested compounds scored in any of these assays.
CYP2C9 inh – human CYP2C9 inhibition | inhibition, % at 5 µM | CYP2C9 Supersomes, luciferin-H conversion, luminescence | hit rate 20% among 96,000 | AID 777;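 active means blocking of liver enzyme CYP2C9 beyond about 50% at 5 µM, limit read from the data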
Target sequence (P11712 whole entry, looked up): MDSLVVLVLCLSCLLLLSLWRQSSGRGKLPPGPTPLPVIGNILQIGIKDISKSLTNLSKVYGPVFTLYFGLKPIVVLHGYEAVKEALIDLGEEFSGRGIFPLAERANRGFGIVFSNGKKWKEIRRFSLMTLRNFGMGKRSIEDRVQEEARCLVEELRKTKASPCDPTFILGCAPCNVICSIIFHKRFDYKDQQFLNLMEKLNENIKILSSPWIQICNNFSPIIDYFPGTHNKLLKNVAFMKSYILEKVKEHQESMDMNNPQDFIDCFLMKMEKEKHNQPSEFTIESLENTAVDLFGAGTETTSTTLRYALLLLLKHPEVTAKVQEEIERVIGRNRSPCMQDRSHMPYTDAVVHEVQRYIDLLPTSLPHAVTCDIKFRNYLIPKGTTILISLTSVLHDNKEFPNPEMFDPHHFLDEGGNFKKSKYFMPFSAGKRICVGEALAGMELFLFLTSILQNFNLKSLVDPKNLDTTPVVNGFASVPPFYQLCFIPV
sEH act – increases human soluble epoxide hydrolase activity | P34913 | purified human sEH enzymatic activity, activator screen | activation, % at 2 µM | hit rate 0.04% among 91,000 | AID 717; in the data active means activation above about 37%
sEH inh – soluble epoxide hydrolase (human) inhibition; P34913; recombinant human sEH enzymatic activity assay; inhibition, % at 2 µM; hit rate 0.34% among 91,000; AID 707; in the data active means inhibition above about 80%
CYP2C19 inh – human CYP2C19 inhibition; P33261; CYP2C19 Supersomes, luciferin-H EGE luminescence, 30 min; inhibition, % at 5 µM; hit rate 21% among 96,000; AID 778;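 active means CYP2C19 inhibition above a set limit at 5 µM in the primary screen, cut at about 50% in these data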
CYP2C19 activ – cytochrome P450 2C19 (human) activation. activation factor at 5 µM. recombinant CYP2C19, luciferin-H EGE luminescence; active compounds read high; 0 = fully inhibited enzyme, 1 = untreated enzyme. AID 1025. 96,000 tested, under 10 active. P33261;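 active means activation factor of at least 2 at 5 µM in the primary screen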
CYP2C9 activ – activators of human CYP2C9; P11712; recombinant CYP2C9, luciferin-H conversion, luminescence; active compounds read high; factor 1 = untreated enzyme, 0 = blocked; activation factor at 5 µM; hit rate 1.4% among 96,000;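 active means activation factor of 2 or more for CYP2C9 at a 5 µM dose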
Numbers stand for hits; 0 = inactive; - = no result given.

SMILES	CYP2C9 inh	sEH act	sEH inh	CYP2C19 inh	CYP2C19 activ	CYP2C9 activ
COC(=O)c1cc2c(C)c(C)c3ccccn3c-2c1C(=O)OC	0	0	0	0	0	0
O=C(COC(=O)c1ccc(S(=O)(=O)N2CCCC2)cc1)NCc1ccccc1	56	0	0	0	0	0
Cc1cc2cc(CNS(=O)(=O)c3ccccc3)ccc2n1C	74.3	0	0	100.1	0	0
CCCS(=O)(=O)c1c(S(=O)(=O)CCC)c2cnccn2c1C(=O)c1ccc(Cl)cc1	0	0	0	0	0	0
Cc1cc(C)c(NC(=O)C2CC(=O)N(c3ccc4c(c3)OCCO4)C2)c(C)c1 (centres undefined)	0	0	0	0	0	0
O=S1(=O)C=CC(Nc2ccccc2)C1 (centres undefined)	0	0	0	0	0	0
COc1ccc(C(=O)N[C@H](C(=O)NCC2CCCCC2)C(C)C)cc1	0	0	0	0	0	0
COc1cccc(NC(=O)CSc2nc3n[nH]c(C)c3c(=N)n2-c2cccc(OC)c2)c1	80	0	0	88	0	0
COc1cccc(C2CC(=O)NC3=C2C(=O)CCC3)c1 (centres undefined)	0	0	0	0	0	0
O=C1CSC(=O)N1CC(O)COc1ccc(Cl)cc1 (centres undefined)	0	0	0	54	0	0
Cc1cc(C(=O)Nc2nnc(C(F)(F)F)s2)no1	53.9	0	0	0	0	0
CCc1ccccc1NC(=S)NCc1ccc2c(c1)OCO2	0	0	0	61	0	0
N#CCCN(C(=O)CSc1ccc2c(c1)OCCO2)c1ccc(F)cc1	0	0	0	0	0	0
Cc1occc1-c1nnc(SCC(=O)N(C)C)o1	0	0	0	0	0	0
COc1ccc(OCC(=O)Nc2ccc(NC(=O)c3ccco3)cc2)cc1	0	0	0	0	0	0
CCOC(=O)C1CCN(Cc2cnc(Oc3ccc(C(C)(C)C)cc3)s2)CC1	0	0	0	0	0	0
CC(=O)Oc1ccc(N(C(C)=O)S(=O)(=O)c2cccs2)c2ccccc12	0	0	0	88	0	0
COc1cc(NC2c3ccccc3C(=O)N2Cc2ccc3c(c2)OCO3)cc(OC)c1OC (centres undefined)	64.4	0	0	98.2	0	0
COc1ccccc1OC(=O)c1ccc(SC)cc1OC	0	0	0	0	0	0
COc1ccc(-c2noc(-c3ccccc3-c3ccccc3)n2)cc1OC	67	0	0	0	0	0
CCn1c(SCC(=O)Nc2ccc(N(C)C)cc2)nnc1-c1cccc(C)c1	86.2	0	0	72.8	0	0
COc1cccc(CN2CCN(C(=O)c3cccs3)CC2)c1OC	0	-	-	0	0	0
CCn1c(=NC(=O)CN2C(=O)CCC2=O)sc2c(C)cc(C)cc21	0	0	0	0	0	0
CCNC(=O)Cn1cc(C#N)c2ccccc21	-	0	0	-	-	-
COc1ccc(N2C(=O)CC(S/C(N)=N/N=C(\C)c3cccs3)C2=O)cc1 (centres undefined)	0	0	0	0	0	0
SMILES	CYP2C9 inh	sEH act	sEH inh	CYP2C19 inh	CYP2C19 activ	CYP2C9 activ
COc1ccc(Oc2nnc(-c3ccccc3)cc2C#N)cc1	0	0	0	0	0	0
Cc1ccc(NC(=O)c2ccccc2Cl)c(Cl)c1	0	0	0	0	0	2.2
O=C(CCC(=O)c1ccc(Cl)cc1)OCC(=O)c1ccccc1	0	0	0	0	0	0
Cc1noc(C)c1CSc1nnc2sc3ccccc3n12	0	0	0	78	0	0
Cc1cc(C)n2c(SCc3c(C)noc3C)nnc2n1	-	0	0	-	-	-
O=C(c1coc2ccc(O)c(CN3CCOCC3)c12)C1CC1	0	0	0	0	0	0
COc1ccccc1-c1cc(C(=O)Nc2cc(C)on2)no1	0	0	0	0	0	0
O=C(N/N=C/c1ccc(N2CCOCC2)o1)c1cccc(F)c1	-	0	0	-	-	-
O=C(Nc1ccc(Cl)cc1)N(Cc1cccs1)Cc1cccs1	0	0	0	0	0	0
COC(=O)CCN(C)CCC(=O)OC	0	0	0	0	0	0
CCN(CC)S(=O)(=O)c1ccc(NC(=O)CCC2CCCCC2)cc1	93	0	0	78	0	0
CCCN1C(=O)c2cc(C(=O)NCc3ccc(OC)cc3)ccc2C1O (centres undefined)	0	0	0	0	0	0
CCOC(=O)N1CCN(S(=O)(=O)c2cccc3nsnc23)CC1	0	-	-	76	0	0
CCOC(=O)c1c(C)[nH]c(N=Nc2cccc(C)c2)c1C	93	0	0	56	0	0
Cc1ccc2c(c1)sc[n+]2Cc1ccccc1	68.2	0	0	65.7	0	0
COc1cc(NC(=O)C(C)C)ccc1NC(=O)c1ccco1	64.3	0	0	0	0	0
COc1cccc(-n2c(C)nnc2SCC(=O)Nc2ccccc2N2CCOCC2)c1	77	0	0	63	0	0
O=C(CCN1C(=O)c2ccccc2C1=O)NC1=NCCS1	0	0	0	0	0	0
COc1cccc(C2Nc3cc(Cl)c(S(N)(=O)=O)cc3S(=O)(=O)N2)c1 (centres undefined)	0	0	0	0	0	0
COc1ccccc1CC(=O)NC1CC(C)(C)NC(C)(C)C1	0	0	0	0	0	0
Cc1cc(NC(=O)c2cc(C(C)C)on2)nn1Cc1ccc(Cl)cc1	0	0	0	65.0	0	0
Cc1cc(C)cc(-c2nc(-c3ccncc3)no2)c1	0	0	0	83	0	0
COc1ccc(OC)c(CN2CCN(C(=O)c3cccs3)CC2)c1	70	0	0	91	0	0
O=C(c1ccccc1S(=O)(=O)NCc1ccccc1)N1CCCCC1	0	0	0	89	0	0
COc1ccc(OC)c(N2C(=O)CC(Cc3ccc(Cl)cc3)C2=O)c1 (centres undefined)	-	0	0	-	-	-
SMILES	CYP2C9 inh	sEH act	sEH inh	CYP2C19 inh	CYP2C19 activ	CYP2C9 activ
Cc1nc(-c2cccc(S(=O)(=O)N3CCCCCC3)c2)cs1	66.5	0	0	94.7	0	0
CCn1c(C(C)NC(=O)Cc2ccccc2)nc2ccccc21 (centres undefined)	0	0	0	0	0	0
CCCCNc1c([N+](=O)[O-])cc(C)cc1[N+](=O)[O-]	0	0	0	0	0	0
CC[C@H](C)[C@H](NC(=O)c1ccc(Cl)cc1)C(=O)OCC(=O)c1ccc2c(c1)NC(=O)CO2	55.7	0	0	0	0	0
O=C(OCc1ccccc1Cl)c1ccccc1C(=O)c1ccccc1	0	0	0	67	0	0
CC(C)Nc1c(N)c(=O)oc2ccccc12	0	0	0	0	0	0
O=C(Nc1ccc(-n2cnnn2)cc1)C1CCCN1C(=O)NC1CCCCC1 (centres undefined)	58.7	0	0	66.5	0	0
CCCC(CCC)n1[nH]c(=O)c2c(C)cc(C)nc21	0	0	0	0	0	0
COc1ccc(Cc2nnc(SCC(=O)NCCc3ccccc3)o2)cc1	0	-	-	0	0	0
Cc1ccc(C(=O)ONc2ccc(N=NC(=O)c3ccccc3O)cc2)cc1	92	0	0	100	0	0

Assay outcomes (PubChem BioAssay)
